BH1578 lux ind: induces V. cholerae light production without autoinducers; V. cholerae BH1578 lux reporter, luminescence, 6 h; activation, % at 18.7 µM; 350,000 compounds, 0.16% hits; in the data active = activation mostly above about 9.7%, no sharp cut-off
Mtb FBA inh: Mtb fructose-bisphosphate aldolase inhibition; P9WQA3; AID 588726; 360,000 compounds, 2.3% hits; purified M. tuberculosis FBA, fluorescence read-out; inhibition, % at 1 µM;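 note: 0% = vehicle and 100% = reference inhibitor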
RecA splice inh: blocks M. tuberculosis RecA intein splicing; cell-free RecA intein splicing, fluorescence; 290,000 compounds, 0.75% hits; AID 2221; inhibition, % (no concentration beside the values); P9WHJ3; in the data active = inhibition above about 30%;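 note: 0% = vehicle wells and 100% = reference inhibitor control wells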
Target sequence (P9WHJ3 whole entry, looked up, canonical isoform): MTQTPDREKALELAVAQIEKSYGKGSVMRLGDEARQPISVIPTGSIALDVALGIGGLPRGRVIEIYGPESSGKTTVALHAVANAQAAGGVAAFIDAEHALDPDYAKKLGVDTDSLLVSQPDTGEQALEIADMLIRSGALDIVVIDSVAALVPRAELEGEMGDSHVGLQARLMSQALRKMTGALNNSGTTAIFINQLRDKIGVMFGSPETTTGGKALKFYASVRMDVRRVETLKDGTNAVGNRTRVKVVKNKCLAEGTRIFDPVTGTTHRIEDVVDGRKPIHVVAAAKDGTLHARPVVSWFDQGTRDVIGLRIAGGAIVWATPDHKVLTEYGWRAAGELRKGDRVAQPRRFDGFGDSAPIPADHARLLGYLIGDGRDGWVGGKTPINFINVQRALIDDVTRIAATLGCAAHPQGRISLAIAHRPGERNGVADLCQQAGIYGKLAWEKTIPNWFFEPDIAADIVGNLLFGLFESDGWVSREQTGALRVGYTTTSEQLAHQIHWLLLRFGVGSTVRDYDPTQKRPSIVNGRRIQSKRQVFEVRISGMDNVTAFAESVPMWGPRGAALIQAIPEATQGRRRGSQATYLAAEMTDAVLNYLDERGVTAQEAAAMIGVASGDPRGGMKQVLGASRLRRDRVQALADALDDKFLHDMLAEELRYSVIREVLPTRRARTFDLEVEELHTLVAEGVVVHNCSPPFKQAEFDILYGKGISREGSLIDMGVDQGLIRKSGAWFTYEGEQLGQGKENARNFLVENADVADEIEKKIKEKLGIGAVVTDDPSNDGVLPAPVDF
GDH-TPI counter-1: counter-screen for M. tuberculosis FBA inhibitors: GDH-TPI coupled enzymes | 360,000 compounds, 1.2% hits | inhibition, % at 4.8 µM | GDH-TPI coupled enzyme counterscreen, NADH absorbance; in the data active = inhibition above about 30%;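 note: 0% = DMSO wells and 100% = wells lacking the enzyme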
Mtb UGM inh: blocks M. tuberculosis UGM enzyme. purified UGM, fluorescence polarization probe displacement. inhibition, % at 10 µM. 320,000 compounds, 0.06% hits; in the data active = inhibition above about 10%, passing the limit was not always enough
Rv3671c inh: Rv3671c (M. tuberculosis) protease inhibition. P9WHR9. inhibition, % at 5.96 µM. 320,000 compounds, 0.048% hits; in the data active = inhibition above about 38%;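 note: extracellular domain of Rv3671c used as enzyme; 0% = enzyme with DMSO and 100% = no enzyme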
Mtb FBA inh conf: confirmation of M. tuberculosis fructose-bisphosphate aldolase inhibitors. shares compounds with Mtb FBA inh. purified M. tuberculosis FBA, fluorescence read-out. inhibition, % at 1 µM. 5,600 compounds, 78% hits;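 note: 0% = vehicle wells and 100% = reference inhibitor wells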
GDH-TPI counter-2: GDH-TPI inhibition counter-screen for FBA inhibitors | shares compounds with Mtb FBA inh | GDH-TPI coupled enzyme counterscreen, fluorescence | inhibition, % at 1 µM | 5,600 compounds, 81% hits | AID 652141; in the data active = inhibition above about 10%
An asterisk follows results filed as active; i = inactive; nt = no result given; + = active, no number. This is a sample that favours compounds with a hit; in the whole collection about 4.1% have one here. Cut-off read from the data, not from the text of the source, unless noted: active = inhibition above about 27%; inactive = the rest.

SMILES	BH1578 lux ind	Mtb FBA inh	RecA splice inh	GDH-TPI counter-1	Mtb UGM inh	Rv3671c inh	Mtb FBA inh conf	GDH-TPI counter-2
Cc1ccc(-n2c3nc(=O)n(C)c(=O)c-3cc3ccccc32)cc1	0	27*	-93	13	1	9	93*	87*
Fc1ccc(-c2cc3nc(-c4ccccc4)cc(N4CCN(CCN5CCOCC5)CC4)n3n2)cc1	i	49*	0	11	nt	nt	90*	72*
COc1ccc(C)cc1NC(=O)Nc1ccc(C(=O)N2CCCC2)cc1	i	1	0	-2	-2	-10	nt	nt
Cc1cccc(NC(=O)NNC(=O)c2ccc3ccccc3c2O)c1	i	29*	-3	6	1	nt	81*	59*
COCCOc1ccc(C(F)(F)F)cc1NC(=O)COC(=O)c1cc([N+](=O)[O-])ccc1N1CCOCC1	i	0	1	14	-2	-14	nt	nt
Cn1cc(-c2cccc3nncn23)cn1	-1	6	nt	15	nt	nt	nt	nt
Nc1ccc(-c2nc3cc(N)ccc3s2)cc1	0	18	-17	15	1	5	nt	nt
c1ccc(-c2nc(-c3cccs3)[nH]c2-c2ccccc2)cc1	0	63*	nt	18	0	4	+	178*
CC1CCCN(C(=O)COc2ccc(-c3ccccc3)cc2)C1 (stereo unspecified)	i	-3	3	4	3	-10	nt	nt
CCn1cc(C(=O)NCc2ccncc2)c(=O)c2cc(F)c(N3CCN(C(=O)c4ccco4)CC3)cc21	i	42*	-2	9	-2	-8	35*	22*
O=c1c2c(nc3n1CCCCC3)-c1ccccc1CC21CCCC1	-1	1	14	-1	2	-10	nt	nt
CCC(c1nnc(SCC(=O)NC2CCCCC2)n1Cc1ccccc1)N(C)C (stereo unspecified)	i	43*	11	-7	-1	-4	+	153*
C=CCN(CC=C)C(=S)NC(=O)/C=C/c1ccccc1	0	2	6	4	2	-1	nt	nt
COc1ccc2oc(-c3ccccc3)c(C(=O)N3CCOCC3)c2c1	i	40*	-3	11	0	1	72*	48*
Cc1cccc(C2Nc3ccccc3C(=O)N2c2ccccc2)n1 (stereo unspecified)	-4	61*	-4	-2	-1	2	47*	46*
COc1ccc(CNC(=O)C2Cc3c(-c4ccc5c(c4)OCO5)ccnc3O2)cc1OC (stereo unspecified)	i	31*	nt	8	nt	nt	+	+
CCn1cc(C(=O)NC(C)C)c(=O)c2cc(F)c(N3CCN(C(=O)c4ccco4)CC3)cc21	-4	55*	-1	7	-1	-11	100*	70*
Cc1ccnc(NS(=O)(=O)Cc2ccccc2)c1	i	44*	-3	-4	1	-3	103*	68*
COc1c(C)cc(C(O)c2ncc(-c3ccccc3C(F)(F)F)[nH]2)cc1C (stereo unspecified)	-1	-3	nt	1	nt	nt	nt	nt
CC(C)COc1nc2ccccc2nc1N1CCN(C)CC1	-1	0	-2	6	-1	nt	nt	nt
O=C(Nc1sc2c(c1C(=O)O)CCCC2)c1cccc(Cl)c1	i	1	4	2	-2	nt	nt	nt
COc1ccc(/C=N/c2oc(-c3ccccc3)cc2C#N)cc1	i	12	-2	5	-1	5	nt	nt
CC(C)=CCn1c2ccc(NC(=S)NC3CC3)cc2c(=O)n1C	0	31*	nt	-2	nt	nt	88*	74*
Cc1ccc(-c2cc(C(=O)N/N=C/C=C/c3ccccc3)n[nH]2)s1	i	2	0	24	-5	-70	nt	nt
Cc1ccccc1NC(=O)COC(=O)c1ccc2c(c1)OCCO2	i	-2	nt	-4	nt	nt	nt	nt
SMILES	BH1578 lux ind	Mtb FBA inh	RecA splice inh	GDH-TPI counter-1	Mtb UGM inh	Rv3671c inh	Mtb FBA inh conf	GDH-TPI counter-2
COC(=O)c1ccccc1NC(=O)N1CCCC1	1	28*	-4	4	2	4	102*	83*
COc1cccc(C(=O)Nc2ccc3c(C)cc(=O)oc3c2)c1	i	3	0	14	-3	nt	nt	nt
COc1ccc(CC(=O)NCC(=O)Nc2ccccc2Br)cc1	-1	0	1	-1	-2	-7	nt	nt
CC(=O)c1ccc(N2CCN(S(=O)(=O)c3c(C)[nH]c(C)c3C(=O)N3CCCC3)CC2)cc1	0	0	-1	21	2	2	nt	nt
Cc1ccc(S(=O)(=O)N2C[C@H]3C(=O)C[C@@H]4C(=O)N(c5ccccc5)C(=O)[C@@H]4[C@@H]3C[C@H]2c2cccc(Cl)c2)cc1	nt	-3	nt	nt	nt	nt	nt	nt
CC(C)(CC(=O)O)CC(=O)N1CCCN(c2nccc(C(F)(F)F)n2)CC1	i	1	-1	1	2	-9	nt	nt
C/C(=N\NC(=O)c1ccc(NS(=O)(=O)c2cccs2)cc1)c1cccs1	0	0	1	22	2	3	nt	nt
Nc1ccc2nn(-c3ccc(F)cc3)nc2c1	0	37*	-15	17	-1	-7	62*	52*
O=S(=O)(Nc1ccc(N2CCOCC2)cc1)c1c(F)cc(F)cc1Br	0	0	0	-1	-3	11	nt	nt
CNC(=O)c1cc2c(-c3ccccc3)nn(C)c2s1	-1	73*	1	7	3	-16	102*	80*
COc1ccc(-c2nc(C#N)c(NCc3ccc(F)cc3)o2)cc1OC	-1	103*	3	10	1	6	74*	55*
COc1ccccc1CCN=C(N)NS(=O)(=O)c1ccccc1F	1	51*	5	3	5	5	+	175*
O=c1[nH]cnc2sc3c(c12)CCN(Cc1ccccc1)C3	0	47*	-35	15	3	-12	122*	94*
C=CCOc1ccc2c3c(c(=O)oc2c1)CCCC3	-1	74*	nt	5	nt	nt	+	+
CCCOc1ccccc1/C=C1\SC(N2CCCCC2)=NC1=O	0	2	0	15	-1	-4	nt	nt
CCCCOc1ccc(SCCCN2CCOCC2)cc1	4	-1	nt	4	nt	nt	nt	nt
C=CCc1c(OC)ccc2ccc(=O)oc12	i	55*	-1	6	0	0	124*	105*
O=C(/C=C/c1cn(-c2ccccc2)nc1-c1cccnc1)N1CCCC1	i	1	-1	3	nt	nt	nt	nt
COc1cccc(NC(=O)CN(C)C(=O)c2ccc(-c3ccc(Cl)cc3)o2)c1	-1	3	9	7	0	-1	nt	nt
O=C1CSC(=S)N1Cc1ccccc1	i	0	nt	5	nt	nt	nt	nt
COc1cccc(CNC(=O)C2CCN(S(=O)(=O)c3ccc4c(c3)C(C)(C)C(=O)N4C)CC2)c1	0	7	nt	9	nt	nt	nt	nt
